In the supplement of paper PMC6089552:
About 300 (9.4%) of roughly 3,200 compounds showed activity. Many of the other results were omitted from the sample, so actives are more common in it than they were.

Test system: A673/TR/shEF
Test: cell viability (LOESS-normalised, relative to median of negative controls) (log2 ratio); higher = more viable cells (less compound effect), active = hit call of the paper (over 3 MAD below the median)
Details: treatment time: 72 h
Summary of the method: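 A673/TR/shEF Ewing sarcoma cells (1,500 per well, 384-well plates) were grown with or without doxycycline to induce EWS-FLI1 shRNA knockdown, starting 24 h before compounds. Library compounds at two or more concentrations, with DMSO controls, were added for three days. Cell viability was read by CellTiter-Glo luminescence on an Envision reader, then LOESS-corrected per plate, divided by the median of negative controls and log2-transformed. Hits were wells at least three median absolute deviations from the median of all screened wells.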

[1] = 0.25 µM, library screen: screen1, EWS-FLI1 expression: high (no doxycycline)
[2] = 0.25 µM, library screen: screen1, EWS-FLI1 expression: low (doxycycline-induced shRNA knockdown)
[3] = 2.5 µM, library screen: screen1, EWS-FLI1 expression: high (no doxycycline)
[4] = 2.5 µM, library screen: screen1, EWS-FLI1 expression: low (doxycycline-induced shRNA knockdown)
[5] = 0.103 µM, library screen: screen3, EWS-FLI1 expression: high (no doxycycline)
[6] = 0.103 µM, library screen: screen3, EWS-FLI1 expression: low (doxycycline-induced shRNA knockdown)
[7] = 0.308 µM, library screen: screen3, EWS-FLI1 expression: high (no doxycycline)
[8] = 0.308 µM, library screen: screen3, EWS-FLI1 expression: low (doxycycline-induced shRNA knockdown)
[9] = 0.926 µM, library screen: screen3, EWS-FLI1 expression: high (no doxycycline)
[10] = 0.926 µM, library screen: screen3, EWS-FLI1 expression: low (doxycycline-induced shRNA knockdown)
[11] = 2.8 µM, library screen: screen3, EWS-FLI1 expression: high (no doxycycline)
[12] = 2.8 µM, library screen: screen3, EWS-FLI1 expression: low (doxycycline-induced shRNA knockdown)
[13] = 8.3 µM, library screen: screen3, EWS-FLI1 expression: high (no doxycycline)
[14] = 8.3 µM, library screen: screen3, EWS-FLI1 expression: low (doxycycline-induced shRNA knockdown)
[15] = 25 µM, library screen: screen3, EWS-FLI1 expression: high (no doxycycline)
[16] = 25 µM, library screen: screen3, EWS-FLI1 expression: low (doxycycline-induced shRNA knockdown)
[17] = 0.25 µM, library screen: screen2, EWS-FLI1 expression: high (no doxycycline)
[18] = 0.25 µM, library screen: screen2, EWS-FLI1 expression: low (doxycycline-induced shRNA knockdown)
[19] = 2.5 µM, library screen: screen2, EWS-FLI1 expression: high (no doxycycline)
[20] = 2.5 µM, library screen: screen2, EWS-FLI1 expression: low (doxycycline-induced shRNA knockdown)

Measured: cell viability (log2)

C/C=C(/C)C(=O)O[C@H]1[C@H](OC(C)=O)[C@]2(CO)[C@H](O)C[C@]3(C)C(=CC[C@@H]4[C@@]5(C)CC[C@H](O[C@@H]6O[C@H](C(=O)O)[C@@H](O[C@@H]7O[C@H](CO)[C@@H](O)[C@H](O)[C@H]7O)[C@H](O)[C@H]6O[C@@H]6O[C@H](CO)[C@@H](O)[C@H](O)[C@H]6O)[C@](C)(CO)[C@@H]5CC[C@]43C)[C@@H]2CC1(C)C.C/C=C(\C)C(=O)O[C@H]1[C@H](OC(C)=O)[C@@]2(CO)C(CC1(C)C)C1=CCC3[C@@]4(C)CC[C@H](O[C@@H]5O[C@H](C(=O)O)[C@@H](O[C@@H]6O[C@H](CO)[C@@H](O)[C@H](O)[C@H]6O)[C@H](O)[C@H]5O[C@@H]5O[C@H](CO)[C@@H](O)[C@H](O)[C@H]5O)[C@](C)(CO)C4CC[C@@]3(C)[C@]1(C)C[C@H]2O
inactive: [1] 0.0112 | [2] -0.0408 | [3] 0.0934 | [4] 0.0403

CCC1=C[C@@H]2CN(C1)Cc1c([nH]c3ccccc13)[C@@](C(=O)OC)(c1cc3c(cc1OC)N(C)[C@H]1[C@@](O)(C(=O)OC)[C@H](OC(C)=O)[C@]4(CC)C=CCN5CC[C@]31[C@@H]54)C2
active: [5] -4.31 | [6] -1.05 | [7] -3.96 | [8] -1.11 | [9] -4.31 | [10] -0.811 | [11] -4.31 | [12] -0.798 | [13] -3.91 | [14] -0.769 | [15] -3.44 | [16] -0.836

CC[C@]1(O)C[C@H]2CN(CCc3c([nH]c4ccccc34)[C@@](C(=O)OC)(c3cc4c(cc3OC)N(C=O)[C@H]3[C@@](O)(C(=O)OC)[C@H](OC(C)=O)[C@]5(CC)C=CCN6CC[C@]43[C@@H]65)C2)C1
active: [5] -3.56 | [6] -0.748 | [17] -2.87 | [18] -0.436 | [7] -3.82 | [8] -0.668 | [9] -3.92 | [10] -0.728 | [19] -2.88 | [20] -0.517 | [11] -3.8 | [12] -0.704 | [13] -3.93 | [14] -0.847 | [15] -3.66 | [16] -0.84

CCC1(O)CC2CN(CCc3c([nH]c4ccccc34)[C@@](C(=O)OC)(c3cc4c(cc3OC)N(C)C3[C@]45CCN4CC=C[C@@](CC)([C@@H](OC(C)=O)[C@]3(O)C(=O)OC)[C@H]45)C2)C1 (some centres not stated)
active: [17] -3.54 | [18] -0.483 | [19] -3.67 | [20] -0.537

C=CCN1C(=O)C(=C2C(=O)N(C)c3ccccc32)SC1=S
inactive: [1] 0.145 | [2] 0.0841 | [3] 0.0806 | [4] 0.0634

CC1(C)C[C@H](O)[C@]23CC[C@@H](O)[C@@](C)(CC[C@@H]12)C3
inactive: [1] 0.155 | [2] 0.054 | [3] 0.181 | [4] 0.0139

C=CCNc1nc2ccccn2c(=O)c1/C=C1\SC(=S)N(CCc2ccccc2)C1=O
inactive: [1] 0.071 | [2] 0.0307 | [3] 0.121 | [4] 0.134

CCOC(=O)c1c[nH]c2c(Cl)c(Cl)ccc2c1=O
inactive: [1] 0.0772 | [2] 0.122 | [3] 0.11 | [4] 0.176

O=C(O)c1ccc(O)c2c1C(=O)c1cc(O)cc(O)c1C2=O
inactive: [1] 0.0473 | [2] -0.0191 | [3] 0.0745 | [4] 0.0247

COc1cc(OC)c(OC)cc1CN1CCN(Cc2cccnc2)CC1
inactive: [1] 0.0812 | [2] 0.0446 | [3] 0.193 | [4] 0.00403

COc1cc(CN2CCN(Cc3cccnc3)CC2)cc(OC)c1OC
inactive: [1] 0.0843 | [2] 0.0394 | [3] 0.126 | [4] 0.144

COC(=O)Nc1ccc(-c2nc(N3CCOCC3)c3cnn(C4CCN(C(=O)OC)CC4)c3n2)cc1
active: [11] -0.281 | [12] -0.237 | [13] -0.419 | [14] -0.244 | [15] -0.744 | [16] -0.369
inactive: [5] -0.0923 | [6] 0.0164 | [7] -0.0767 | [8] -0.0949 | [9] -0.134 | [10] -0.0918

COC(=O)Nc1ccc(-c2nc(N3CCOCC3)c3cnn(C4CCN(Cc5cccnc5)CC4)c3n2)cc1
active: [11] -0.33 | [12] -0.297 | [13] -0.973 | [14] -0.691 | [15] -1.84 | [16] -1.76
inactive: [5] -0.0181 | [6] 0.0282 | [7] -0.00456 | [8] -0.0439 | [9] -0.169 | [10] -0.0706

COc1cc(/C=C/C(=O)/C=C(O)/C=C/c2ccc(O)c(OC)c2)ccc1O
inactive: [1] 0.0822 | [2] 0.0311 | [3] 0.0603 | [4] -0.0173

COC(=O)c1c(C)c2c(c(C)c1OC(C)=O)OC(=O)c1c(C)c(Cl)c(OC(C)=O)c(Cl)c1O2
inactive: [1] 0.0638 | [2] 0.0229 | [3] 0.0457 | [4] -0.0376

C/C1=C2N=C(/C=C3N=C(/C(C)=C4\[N-]C(C(CC(N)=O)C4(C)CCC(=O)NCC(C)OP(=O)([O-])OC4C(CO)OC(n5cnc6cc(C)c(C)cc65)C4O)C4(C)N=C1C(CCC(N)=O)C4(C)CC(N)=O)C(CCC(N)=O)C\3(C)C)C(CCC(N)=O)C/2(C)CC(N)=O.[Co+3] (configuration not stated)
inactive: [1] -0.0019 | [2] 0.0391 | [3] 0.0729 | [4] 0.0491

COc1cc(CN2CCN(Cc3cccc(Cl)c3)CC2)c([N+](=O)[O-])cc1OC
inactive: [1] 0.103 | [2] 0.0472 | [3] 0.18 | [4] 0.111

CCc1c(C)c(C#N)c2nc3ccccc3n2c1N1CCN(C)CC1
inactive: [1] 0.145 | [2] 0.157 | [3] 0.118 | [4] 0.0375

N#C/C(=C\c1ccc(O)c(O)c1)C(=O)NCCCNC(=O)/C(C#N)=C/c1ccc(O)c(O)c1
inactive: [17] 0.153 | [18] 0.132 | [19] 0.199 | [20] 0.0575

COc1cc(/C=C(\C#N)C(=O)c2ccc(O)c(O)c2)cc(I)c1O
inactive: [17] 0.152 | [18] 0.068 | [19] 0.173 | [20] -0.0106

N#C/C(=C\c1c[nH]c2ccccc12)C(=O)c1ccc(O)c(O)c1
inactive: [17] 0.155 | [18] 0.0215 | [19] 0.202 | [20] 0.127

N#C/C(=C\c1ccc(O)c(O)c1)C(N)=O
inactive: 0.025 µM, library screen: screen1, EWS-FLI1 expression: high (no doxycycline) 0.246 | 0.025 µM, library screen: screen1, EWS-FLI1 expression: low (doxycycline-induced shRNA knockdown) 0.0278 | [2] 0.0878 | [4] 0.0598 | 25 µM, library screen: screen1, EWS-FLI1 expression: low (doxycycline-induced shRNA knockdown) 0.125
active: [3] -0.381 | 25 µM, library screen: screen1, EWS-FLI1 expression: high (no doxycycline) -0.224
0.319: [1]

N#C/C(=C\c1ccc(O)c(O)c1)C(=O)c1ccc(O)c(O)c1
active: [17] -0.567 | [18] -0.546 | [19] -2.72 | [20] -2.83
